Shown are actives, neighbours in structure and some others; about 27% of the full set was active somewhere.
Cav3 T inh: blocks human Cav3.2 T-type calcium channel. hit rate 4% among 100,000. Cav3.2-expressing cells, Fluo-4 calcium fluorescence FDSS; hits give low values. O95180. AID 449739. B-score at 10 µM;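 active means single-dose well whose peak fluorescence ratio is a statistical outlier from its plate by either plate-standardised score or position-corrected B-score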
CYP2C19 act: activators of human cytochrome P450 2C19 | P33261 | activation factor at 5 µM | 96,000 tested, under 10 active | AID 1025 | recombinant CYP2C19, luciferin-H EGE luminescence; hits give high values; 0 = fully inhibited enzyme, 1 = untreated enzyme;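 active means activation factor of at least 2 at 5 µM in the primary screen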
CYP2C19 inh: human CYP2C19 inhibition; CYP2C19 Supersomes, luciferin-H EGE luminescence, 30 min; inhibition, % at 5 µM; hit rate 21% among 96,000;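 active means CYP2C19 inhibition above a set limit at 5 µM in the primary screen, cut at about 50% in these data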
PTK2B oligo ant: antagonists of human Pyk2 oligomerization; Q14289; Q293 cells, Pyk2 FERM NanoBiT luminescence; hits give low values; z-score (the deposit names both 25 µM and 10 µM); hit rate 0.83% among 99,000;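 active means Z-score of -3 or lower, scaled per plate to the spread of control and sample wells; inactive means z-score above -3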;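 further: negative z-score means lost luminescence so less FERM oligomerization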
CYP2C9 activ: CYP2C9 (human) activation; P11712; recombinant CYP2C9, luciferin-H conversion, luminescence; hits give high values; factor 1 = untreated enzyme, 0 = blocked; activation factor at 5 µM; hit rate 1.4% among 96,000;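 active means activation factor of 2 or more for CYP2C9 at a 5 µM dose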
CYP2C9 inh: human CYP2C9 inhibition | hit rate 20% among 96,000 | CYP2C9 Supersomes, luciferin-H conversion, luminescence | AID 777 | inhibition, % at 5 µM | P11712;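 active means blocking of liver enzyme CYP2C9 beyond about 50% at 5 µM, limit read from the data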
A number is an active result; . = inactive; / = no result given.

SMILES	Cav3 T inh	CYP2C19 act	CYP2C19 inh	PTK2B oligo ant	CYP2C9 activ	CYP2C9 inh
O=C(NCc1cc(C(F)(F)F)cc(C(F)(F)F)c1)C1CC(c2ccc(C(F)(F)F)cc2)=NO1 (configuration not stated)	.	/	/	/	/	/
CCc1nc(Nc2ccncc2)c2oc3ccccc3c2n1	.	.	.	.	.	.
COCCNC(=O)CN(C(=O)CCC(=O)Nc1ccccn1)c1ccc(F)cc1	.	.	.	.	.	.
CC(C)NCCOCCOc1ccccc1F	/	.	.	.	.	.
CCc1nc(OCc2ccccc2)c2sc3nc4c(cc3c2n1)COC(C)(C)C4	.	.	.	.	.	.
COc1ccc2cc(CCNC(=O)c3ccc(Br)o3)c(=O)[nH]c2c1	/	.	51	/	.	.
O=C1C=C(c2ccc3c(c2)OCO3)CCC1	.	/	/	/	/	/
COc1ccccc1CN=Cc1[nH]c2ccc(Br)c(Cl)c2c1O	.	.	85	.	.	73
CC1=C(C(=O)OCCOC(C)C)C(c2cc3c(cc2Br)OCO3)CC(=O)N1 (configuration not stated)	.	.	80	.	.	65
Cc1ccc(Nc2nc(N)nc(CSc3nccn3C)n2)c(C)c1	.	.	.	.	.	.
COCCCNC(=O)c1nc2c(nnn2Cc2cc(C)ccc2C)c(=O)[nH]1	.	/	/	.	/	/
O=P1(c2ccccc2)C=Cn2c1cc1c2CCCC1 (configuration not stated)	.	/	/	.	/	/
COc1cc(CNCCSc2nnnn2C)cc(Br)c1OCc1ccc(F)cc1	.	.	76	.	.	.
Cc1ccc(S(=O)(=O)NC(=O)CSc2nc3ccccc3s2)cc1	.	.	.	.	.	.
CC(=O)c1c(C)[nH]c(C(=O)N2CCc3ccccc32)c1C	.	.	69	.	.	69
Cc1ccc(S(=O)(=O)C2(C(=O)Nc3cccnc3)CC2)cc1	.	.	56.3	/	.	.
O=C(COc1ccc2ccccc2c1)NC1=NCCS1	.	.	65	.	.	.
COc1ccc(-c2noc(CN3CCC(Cc4ccccc4)CC3)n2)cc1	.	.	66	.	.	71
Cc1cc(C)c2cc(CN(CC3CCCO3)S(=O)(=O)c3ccc4c(c3)OCCO4)c(=O)[nH]c2c1 (configuration not stated)	.	.	.	.	.	73
COc1ccccc1N1CCN(C(=O)c2cc(-c3ccc(C)cc3)on2)CC1	-4.18	.	.	.	.	.
Cn1c(=O)oc2cc(S(=O)(=O)N3CCCC(C(=O)NCc4ccc5c(c4)OCO5)C3)ccc21 (configuration not stated)	.	.	.	/	.	67.8
COC(=O)c1cc(Br)c(=O)n(-c2ccccn2)c1	.	.	.	.	.	.
Cc1ccc(CC(=O)OCCNC(=O)c2cccnc2)cc1	.	.	.	.	.	.
CC(OC(=O)C1CCN(S(=O)(=O)c2ccccc2)CC1)C(=O)Nc1ncc(Cl)cc1Cl (configuration not stated)	.	.	75.4	.	.	92.8
CC(NC(=O)CSc1ncccn1)c1ccccc1 (configuration not stated)	.	.	78	.	.	.
SMILES	Cav3 T inh	CYP2C19 act	CYP2C19 inh	PTK2B oligo ant	CYP2C9 activ	CYP2C9 inh
Cc1ccc(C(C2C(=O)CC(C)(C)CC2=O)C2C(=O)CC(C)(C)CC2=O)s1	.	.	.	.	.	.
O=C1c2oc3ccccc3c(=O)c2C(c2cccc(F)c2)N1CCCO (configuration not stated)	.	.	50	.	.	.
Cc1ccc(/C(O)=C2/C(=O)C(=O)N(Cc3cccnc3)C2c2ccccn2)cc1 (configuration not stated)	.	.	66.0	.	.	89.9
O=C(c1nc(-c2ccccc2)n(-c2ccccc2)n1)N1CCN(S(=O)(=O)c2ccccc2)CC1	.	.	.	.	.	66
Cc1ccc2nc(N3C(=O)C(O)=C(C(=O)c4ccco4)C3c3cccs3)sc2c1 (configuration not stated)	-3.1	.	.	.	.	96
Cc1c(C(c2ccc([N+](=O)[O-])cc2)c2c(C)n(C)n(-c3ccccc3)c2=O)c(=O)n(-c2ccccc2)n1C	.	.	.	.	.	.
COc1cc2c(cc1OC)CN(CC(=O)Nc1ccc(C#N)cc1)CC2	.	.	.	.	.	.
Cc1cc(C)cc(OCC(=O)NC2=NCCS2)c1	.	.	.	.	2.3	.
COc1ccc([C@@H]2[C@H]3C(=O)N(c4cccc(C(F)(F)F)c4)C(=O)[C@H]3ON2C)cc1	.	.	55	.	.	.
O=C(COc1ccc(S(=O)(=O)NC2CCCCC2)cc1Cl)NCc1ccc2c(c1)OCO2	.	.	94	.	.	98
O=C(Cc1cccs1)N1CCCC(c2nc3c(nnn3Cc3ccc(F)cc3)c(=O)[nH]2)C1 (configuration not stated)	.	.	.	.	.	57
O=C(CSc1nnnn1-c1ccccc1)Nc1nsc(-c2ccccc2)n1	.	.	.	.	.	.
CN(C)c1ccc(C2CC(=O)NC3=C2C(=O)CC(C)(C)C3)cc1 (configuration not stated)	.	.	61	.	.	.
CC(C)(C)c1ccc(Cn2nnc3c(=O)[nH]c(C4CCCN(C(=O)Cc5cccs5)C4)nc32)cc1 (configuration not stated)	.	.	.	.	.	57
COc1ccc(-n2c(C)nc3cc(C(=O)NCCN4CCOCC4)ccc32)cc1	.	.	.	.	.	.
C#CCNC(=O)C1=C[C@H](c2coc3ccccc3c2=O)[C@@H](CCCO)[C@H](OCC)O1	.	/	/	/	/	/
NC(=O)c1ccsc1NC(=O)CSc1nc2ccccc2c(=O)n1CCCO	.	.	.	.	.	58
Cc1nnc(NC(=O)CSc2nc3c(c(=O)n2CCc2ccccc2)SC(C)C3)s1 (configuration not stated)	.	.	.	/	.	.
CCn1nc(C(=O)OCC(=O)c2ccc3c(c2)OCCO3)c2ccccc2c1=O	.	.	.	.	.	.
COc1ccc(C2CC(c3ccc(OC)cc3)n3nc(N)nc3N2)cc1 (configuration not stated)	.	.	.	/	.	.
O=C(CSc1ccc2c(c1)OCCO2)Nc1ncc(Cl)cc1Cl	.	.	75.8	.	.	82.5
COc1ccc(Cl)cc1C(=O)Nn1c(C)nc2ccccc2c1=O	.	.	57	.	.	52
Cc1ccc(C(=O)Cn2c(N3CCOCC3)nc3c2c(=O)n(C)c(=O)n3C)cc1	.	.	.	.	.	54.5
CNC(=O)Nc1cccc(C(F)(F)F)c1	.	/	/	.	/	/
Cc1cc(NCCN2CCOCC2)n2nc(C)c(-c3ccccc3)c2n1	.	.	.	.	.	.
SMILES	Cav3 T inh	CYP2C19 act	CYP2C19 inh	PTK2B oligo ant	CYP2C9 activ	CYP2C9 inh
COCC(=O)Nc1nc(-c2ccccc2)c(C)s1	.	.	52	.	.	.
Cc1cc(C)c(NC(=O)c2cc3c(nc4sccn43)s2)c(C)c1	.	.	.	.	.	.
Cc1cc(C)c(OCC(=O)Nc2cccc(NC(=O)c3ccco3)c2)c(Br)c1	-4.45	.	95.9	.	.	74.5
CC(C)(C)c1ccc(COC(=O)CNC(=O)CNC(=O)Cc2ccccc2)cc1	.	.	.	.	.	.
CCC(C(=O)N1CCN(c2ccccn2)CC1)n1nc(C)n2c(cc3occc32)c1=O (configuration not stated)	.	.	.	.	.	91
Cc1cc(OC(=O)CNC(=O)OC(C)(C)C)c2c(C)cc(=O)oc2c1	.	.	.	.	.	.
